# High-throughput results deposited in PubChem by National Center for Advancing Translational Sciences (NCATS).
# ATXN viability: viability counter-screen for ATXN expression inhibitors | S2 cells (HEK-293 line with an ATXN2-luciferase reporter) viability, CellTiter-Fluor protease fluorescence, 24 h | Potency, µM (titrated, usually from 56.7 µM), most hits filed as cytotoxic | actives 0.49% (n = 400,000) | AID 651635; note: nearly all actives have a fitted effect of over 40% in size
# ATXN2 expr inh: inhibitors of ATXN2 expression | HEK-293 ATXN2-luciferase reporter, luminescence, 24 h | Potency, µM (highest dose often 57 µM), for the others: at the highest dose activity change, negative = inhibition, hits mostly inhibitors | actives 0.72% (n = 360,000) | AID 1745845; note: % is set by controls: 0 for no effect and ±100 for the full control effect; nearly all actives have a fitted effect of over 55% in size
#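 ATXN2-luciferase reporter cells (luciferase flanked by upstream and downstream ATXN2 gene portions) were treated 24 h at 37 °C with compounds at up to 57 uM. SteadyGlo luminescence gave expression; GF-AFC fluorescence gave viability.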
# TGFb inhibitor: TGF-b pathway inhibition; actives 1.2% (n = 410,000); AID 588855; Potency, µM (series often up to 46.1 µM), for the others: top-dose activity, negative = inhibition, most hits filed as inhibitors; HepG2 CAGA-GFP TGF-b/SMAD3 reporter, GFP fluorescence, 18 h; TGF-beta stimulated, 500 pg/mL final; note: % is set by controls: 0 for no effect and ±100 for the full control effect; nearly all actives have a fitted effect of over 65% in size
#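 Per well, imaged GFP fluorescence of HEPG2 CAGA-GFP cells gives the signal; cells get compound, then TGF-beta (500 pg/mL final), 18 h at 37 degrees C; %Activity versus -TGF-beta and +DMSO controls.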
# HTT ATP protect: protects HTT-Q103 PC12 cells, measured by ATP | PC12 HTT-Q103 induced, cytoprotection, ATP luminescence, 40 h | actives 0.14% (n = 230,000) | Potency, µM (titrated, usually from 56.4 µM), inactives show cytoprotection (ATP increase), hits mostly activators; note: % of control where 0% means no effect; nearly all actives have a fitted effect of over 45% in size
#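 Compounds were screened for protection of PC12 cells against cell death after tebufenozide induction (100 nM final) of mutant Huntingtin exon 1 (Q103) fused to GFP.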
# HttQ103 aggreg: inhibitors of mutant huntingtin aggregate formation in PC12 cells | PC12 HttQ103-GFP aggregates, Acumen cytometry, 40 h | Potency, µM (series often up to 46.1 µM), for inactives: at the top dose activity change, negative = inhibition, usual class: inhibitors | actives 1.1% (n = 220,000); note: % is set by controls: 0 for no effect and ±100 for the full control effect; nearly all actives have a fitted effect of over 60% in size
#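 PC12/HTTQ103-GFP, ecdysone-inducible; teb 100 nM; cpd qHTS titration; GFP aggregates read on laser cytometer, Ex 488/Em 500-530 nm.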
# HepG2 viability: HepG2 cytotoxicity, counter-screen for TGF-b inhibitors | actives 0.76% (n = 410,000) | HepG2 CAGA-GFP viability, ATP luminescence, 18 h | Potency, µM (doses to about 46.1 µM), for the others: at the top dose activity change, negative = cytotoxicity, hits mostly cytotoxic
#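 HepG2 CAGA-GFP cells (1000/well, DMEM with 1% FBS) received compound, then TGF-beta at 500 pg/mL final, and were incubated 18 hours at 37 degrees C. Viability was read by CellTiter-Glo luminescence. Media-only wells were set as complete cell-killing and DMSO as no toxicity.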
# Starred values were filed as active, the others as inactive; i = inactive; ? = inconclusive; / = not tested or not shown; [ ] = another dose, or the depositor's remark. Shown are actives, neighbours in structure and some others; about 2.8% of the full set was active somewhere. Calls come from the whole dose curve; as a rule, active = well fitted curve in the direction sought with a large enough effect; inconclusive = small, poorly fitted or top-dose-only effect, or another doubt; inactive = no such curve, though single readings can be large; an effect the other way counts as inactive or inconclusive. Potency is the fitted concentration of half-maximal effect.
SMILES,ATXN viability,ATXN2 expr inh,TGFb inhibitor,HTT ATP protect,HttQ103 aggreg,HepG2 viability
COCCCNC(=O)C1CCN(C(=O)c2cc3sccc3n2Cc2ccc(F)cc2)CC1,i,5.6%,0.7%,7.5%[10 µM],-1.5%,-18.8%
COc1cccc(CNC(=O)c2c(OC)cc(=O)n3c2CCN(C(=O)C2=C(C)OCCO2)CC3)c1,i,/,/,/,/,/
CCc1ccc2oc(-c3cc(NC(=O)COc4ccc(C)cc4)ccc3O)nc2c1,/,/,24.2%,/,/,21.0%
Cc1ccc(CN2CCC(C3(c4ccccn4)NC(=O)N(CC4CCCO4)C3=O)CC2)cc1C (stereo unspecified),i,/,/,/,/,/
CCN(Cc1ccccc1)S(=O)(=O)c1ccc(C(=O)N(CCCN(C)C)c2nc3cc(OC)ccc3s2)cc1,?,?,?,/,/,22.4µM*
COc1cc(OC)c(OC)cc1CN1CCOc2ccc(CN3CCN(C(C)=O)CC3)cc2C1,i,/,/,/,/,/
Clc1cccc(-c2nc3ccc(Cl)cn3c2Cc2ccsc2)c1,i,46.0%,15.8µM*,/,/,-40.7%
CC(NC(=O)c1cc(F)ccc1F)c1nnc2n1CCN(Cc1ccco1)CC2 (stereo unspecified),i,/,/,/,/,/
CCC1=C/C(=C/c2sc3ccccc3[n+]2CC)CC(C)(C)C1,i,-33.9%,?,-29.3%,3.2%,-17.9%
COc1cccc(Cc2nc3cccnc3n2C2CCN(C(=O)c3n[nH]c4c3CCCC4)CC2)c1,i,/,/,/,/,/
O=C(N/N=C/c1ccc([N+](=O)[O-])o1)c1sc2ccccc2c1Cl,31.6µM*,/,?,2.4%[10 µM],2.7%[9.22 µM],-185.7%
O=C(CNc1ccc2ccccc2c1)N/N=C/c1ccc([N+](=O)[O-])o1,?,-6.5%,8.91µM*,-4.1%[10 µM],-27.5%,7.94µM*
COC(=O)c1c(OCc2ccccn2)cc(=O)n2c1CCN(C(=O)c1cc(C(C)C)nn1C)CC2,i,/,/,/,/,/
Cc1ccc(C)c(Sc2ccc(NC(=O)CCN3C(=O)NC4(CCCC4)C3=O)cc2)c1,?,?,?,/,/,15.8µM*
COc1cc(OC)c2ccc(=O)oc2c1C(CCN1CCCC1)c1ccc2c(c1)OCO2 (stereo unspecified),14.1µM*,4.9%,-7.2%,0.4%[10 µM],-0.6%[9.22 µM],-14.0%
Cc1cc(C)c2c(c1)-c1c(ssc1=S)C(C)(C)N2C(=O)CSc1nncn1C,?,?,6.31µM*,10.3%[10 µM],-16.3%,-25.2%
COc1cccc(CN2CCCC(c3nc(C)ncc3-c3ccc(F)cc3)C2)c1OC (stereo unspecified),i,/,/,/,/,/
Cc1c(C(=O)NCC2(N3CCOCC3)CCCC2)cnn1-c1nccc(-c2ccccc2F)n1,i,/,/,/,/,/
COc1ccc(-c2nc(-c3ccccc3)c(NC(C)C)o2)cc1,/,/,/,-23.1%,/,/
Cc1ccnc(N/N=C/c2ccccc2)n1,i,-22.3%,10.4%,-7.6%[10 µM],1.9%,-28.9%
CCN(CC)CCN,i,2.9%,/,/,/,/
O=C(NNc1nc2ccc(F)cc2s1)c1cccc(F)c1,?,-29.1%[11.3 µM],12.6µM*,/,12.6µM*,-59.5%
Oc1cccc(-c2nc3ncccn3c2Nc2cccc(C(F)(F)F)c2)c1,?,?,12.6µM*,/,/,-69.2%
CC(O)(COc1ccccc1)c1ccc2c(c1)CN(C/C=C/c1ccco1)CCO2 (stereo unspecified),i,/,/,/,/,/
O=C(Cn1c(SCC(=O)Nc2ccc(F)cc2)nc2ccccc21)NCc1ccc(F)cc1,?,-17.3%,-24.9%,/,/,-57.5%
SMILES,ATXN viability,ATXN2 expr inh,TGFb inhibitor,HTT ATP protect,HttQ103 aggreg,HepG2 viability
O=C(CSc1nnnn1C1CC1)N1CCN(c2cccc(Cl)c2)CC1,i,-31.2%,-22.1%,/,/,-20.3%
Cc1ccc(N(NC(=O)C(O)(c2ccccc2)c2ccccc2)C(=O)CCl)cc1,17.8µM*,28.2µM*,?,-87.2%[10 µM],5.01µM*,15.8µM*
Cc1ccc2c(C)c(C(=O)N(Cc3ccc(Cl)cc3)C3CCS(=O)(=O)C3)oc2c1 (stereo unspecified),?,-30.5%,11.2µM*,/,/,6.0%
Oc1c(CNc2ccccc2)cc(COCc2ccccc2)c2cccnc12,i,?,?,/,/,-9.7%
c1ccc(-n2ncc3c(N4CCCCC4)ncnc32)cc1,i,12.6µM*,-4.1%,-123.7%,-14.9%,-26.1%
N=c1nc(-c2ccccc2)n(-c2ccccc2)s1,/,/,-1.1%,/,/,-12.7%
COc1cc(/C=N/OCC(=O)NC23CC4CC(CC(C4)C2)C3)ccc1OCc1ccccc1,i,12.8%,20µM*,-10.7%[10 µM],?,3.9%
O=C(C=P(c1ccccc1)(c1ccccc1)c1ccccc1)c1ccccc1-c1ccccc1C(=O)C=P(c1ccccc1)(c1ccccc1)c1ccccc1,/,?,1µM*,/,/,1.58µM*
O=C(CCl)Nc1cccc(S(=O)(=O)N2CCCCCC2)c1,25.1µM*,?,?,30.7%[10 µM],10µM*,-65.5%
CCCOC(=O)c1ccc(Oc2c(-c3ccc(OCC)cc3O)n[nH]c2C)cc1,/,?,11.2µM*,-1.1%[0.074 µM],?,11.2µM*
COc1cc(NS(=O)(=O)c2ccc(C)cc2)c2ncccc2c1,?,4.47µM*,?,-11.2%[10 µM],-27.4%,-26.2%
Fc1ccc(Cn2cnc3ccccc32)cc1,i,49.0%,-9.6%,3.8%,-4.9%,3.4%
CCOc1cccc(C2C=C(c3ccc4c(c3)OCO4)NC(c3ccc(Cl)cc3)N2)c1O (stereo unspecified),/,/,?,/,/,-49.0%
CCCn1c(=O)c2sccc2n2c(CCCC(=O)Nc3ccc(Oc4ccccc4)cc3)nnc12,/,/,17.8µM*,/,/,-39.8%
COc1cccc(-c2cnc3c(NC(C)=O)cc(-c4cccc(C(=O)NCCN(C)C)c4)cn23)c1,?,?,?,/,/,12.6µM*
O=C(NCc1nnc2n1CCN(Cc1ccc(C(F)(F)F)cc1)CC2)c1cccc(F)c1,i,/,/,/,/,/
O=C(CCl)Nc1ccc(S(=O)(=O)NC2=NCCCCC2)cc1,/,?,?,/,/,-95.2%
OC(COC(c1ccc(Cl)cc1)c1ccc(Cl)cc1)CN1CCCC1 (stereo unspecified),i,?,7.7%,-10.5%,-6.4%,-71.2%
CCn1c(C)cs/c1=N\S(=O)(=O)c1ccccc1,i,6.8%,-5.5%,/,/,1.2%
